Screening results: PubChem, several laboratories
Shown are actives, neighbours in structure and some others; about 0.83% of the full set was active somewhere.
NCOA1 inh: human NCOA1 inhibition; HEK293 GAL4-SRC1 luciferase reporter, luminescence; inhibition, % at 3.6 µM; 0.12% of 360,000 active; AID 588354;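 active = inhibition above the campaign mean plus 3 SD, with each screening campaign given its own cutoff, cut at about 60% in these data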;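 note: 0% = DMSO treated cells and 100% = gossypol at 36 µM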
Gli-Sufu block: antagonists of Gli-Sufu signaling | 0.74% of 340,000 active | inhibition, % at 5 µM | Sufu-KO-LIGHT fibroblasts, Gli luciferase reporter luminescence;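 active = inhibition above about 55%, limit read from the data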;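 note: 0% = DMSO-treated cells and 100% = wells with medium but no cells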
NCOA3 inh: human NCOA3 inhibition. Q9Y6Q9. HEK293 GAL4-SRC3 luciferase reporter, luminescence. inhibition, % at 3.6 µM. 0.17% of 360,000 active;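 active = inhibition above a per-campaign cutoff, the mean of all compounds plus 3 SD, cut at about 60% in these data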;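 note: 0% = DMSO-treated cells and 100% = gossypol-treated cells at 36 µM; higher means less SRC3-driven luciferase light from the GAL4 reporter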
Target sequence (Q9Y6Q9 whole entry, looked up, the tested form may be a part): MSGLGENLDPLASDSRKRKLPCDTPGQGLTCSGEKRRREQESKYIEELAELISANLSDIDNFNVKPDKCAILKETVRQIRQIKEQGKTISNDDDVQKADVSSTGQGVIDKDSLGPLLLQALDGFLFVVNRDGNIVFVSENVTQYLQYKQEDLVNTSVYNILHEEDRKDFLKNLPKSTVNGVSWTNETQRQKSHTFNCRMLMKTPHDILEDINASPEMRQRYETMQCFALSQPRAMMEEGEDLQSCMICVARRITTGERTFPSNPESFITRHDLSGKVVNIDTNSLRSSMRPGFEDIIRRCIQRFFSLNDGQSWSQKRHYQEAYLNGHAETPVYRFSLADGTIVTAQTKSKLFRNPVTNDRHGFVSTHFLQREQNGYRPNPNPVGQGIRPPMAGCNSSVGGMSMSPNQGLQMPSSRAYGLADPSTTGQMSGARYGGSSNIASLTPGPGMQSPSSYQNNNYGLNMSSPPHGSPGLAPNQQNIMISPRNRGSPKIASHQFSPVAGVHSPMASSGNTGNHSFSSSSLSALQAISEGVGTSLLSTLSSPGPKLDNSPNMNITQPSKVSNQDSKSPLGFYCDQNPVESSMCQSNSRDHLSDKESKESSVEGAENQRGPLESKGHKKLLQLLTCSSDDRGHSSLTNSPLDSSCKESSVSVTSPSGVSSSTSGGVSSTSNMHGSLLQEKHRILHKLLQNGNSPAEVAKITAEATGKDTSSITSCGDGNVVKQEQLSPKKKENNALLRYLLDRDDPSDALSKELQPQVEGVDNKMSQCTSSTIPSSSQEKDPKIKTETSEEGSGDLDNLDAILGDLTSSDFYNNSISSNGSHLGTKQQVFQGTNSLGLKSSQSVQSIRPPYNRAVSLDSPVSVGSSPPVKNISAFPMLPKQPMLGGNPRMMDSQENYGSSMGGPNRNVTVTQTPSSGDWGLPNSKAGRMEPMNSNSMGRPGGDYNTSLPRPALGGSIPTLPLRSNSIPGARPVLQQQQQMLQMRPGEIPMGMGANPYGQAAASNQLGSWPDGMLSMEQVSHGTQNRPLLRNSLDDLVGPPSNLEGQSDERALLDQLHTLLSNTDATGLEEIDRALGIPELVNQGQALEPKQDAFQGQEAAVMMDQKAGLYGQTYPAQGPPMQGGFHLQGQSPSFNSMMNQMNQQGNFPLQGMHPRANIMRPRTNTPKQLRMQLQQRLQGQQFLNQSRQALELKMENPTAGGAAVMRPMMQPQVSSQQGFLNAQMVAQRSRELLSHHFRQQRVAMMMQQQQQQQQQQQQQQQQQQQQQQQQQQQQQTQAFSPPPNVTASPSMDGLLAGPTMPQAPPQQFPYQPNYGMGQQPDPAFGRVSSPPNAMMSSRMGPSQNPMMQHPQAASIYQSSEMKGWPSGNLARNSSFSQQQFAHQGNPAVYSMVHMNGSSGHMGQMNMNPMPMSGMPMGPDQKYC
NR5A2 inv ag: NR5A2 inverse agonism in reporter assay; HEK293T StAR-luciferase reporter, LRH-1 transfected, 24 h; inhibition, % at 3.6 µM; 0.13% of 360,000 active; AID 602396; O00482;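 active = inhibition above the mean inhibition of all tested compounds plus 3 SD, cut at about 73% in these data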;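 note: 0% = DMSO wells and 100% = reporter-only cells lacking LRH-1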
SRC2 inh: human SRC2 (NCOA2) inhibition. Q15596. HEK293 GAL4-SRC2 luciferase reporter, luminescence. inhibition, % at 9 µM. 0.17% of 370,000 active. AID 651957;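 active = inhibition above the mean inhibition of all tested compounds plus 3 SD, set per campaign, cut at about 52% in these data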;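 note: 0% = DMSO treated cells and 100% = cells given Gossypol at 36 µM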
Gli-Sufu confirm: Gli-SUFU antagonism confirmation, single concentration. shares compounds with Gli-Sufu block. Sufu-KO-LIGHT cells, Gli luciferase reporter, luminescence. inhibition, % at 5 µM. 40% of 2,500 active;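 active = mean inhibition at 5 µM reaching about 45%, limit read from the data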;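 note: plate controls were DMSO-treated cells for no effect and wells lacking cells for full effect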
SufuKO cytotox: counter-screen for Gli-SUFU antagonists: cytotoxicity. shares compounds with Gli-Sufu block. Sufu-KO-LIGHT cells cytotoxicity, ATP luminescence. cytotoxicity, % at 5 µM. 32% of 2,500 active. AID 651994;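 active = mean cytotoxicity at 5 µM above about 25%, limit read from the data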;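 note: cells exposed to compound overnight for roughly 16 to 18 hours; plate controls were DMSO wells with cells for no effect and medium without cells for full effect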
Wnt3a cs: Wnt3a reporter inhibition counter-screen; shares compounds with Gli-Sufu block; Wnt-LIGHT cells, Wnt3a-driven luciferase reporter, luminescence; inhibition, % at 6.25 µM; 20% of 2,500 active;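 active = mean inhibition above about 25%, limit read from the data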
The depositor's hits bear a star; x = no result shown.

SMILES | NCOA1 inh | Gli-Sufu block | NCOA3 inh | NR5A2 inv ag | SRC2 inh | Gli-Sufu confirm | SufuKO cytotox | Wnt3a cs
CN1CN=C(N[N+](=O)[O-])N(Cc2ccco2)C1 | 7.4 | -1.5 | -7.6 | -16.4 | -34.9 | x | x | x
CCN(CC)C(=O)c1ccc(NC(=O)CSc2nnnn2-c2cc(OC)ccc2OC)cc1 | -14.4 | 70.3* | 14.1 | 19.2 | 2.3 | 23.1 | 6.7 | 20.6
CCN(CC)C1=NC(=[N+](CC)CC)c2ccccc21 | 40.2 | 78.9* | 26.8 | 55.1 | 31.2 | 80.1* | 26.6* | 39.2*
C[C@@H]1CNCCN1c1ccc(N2CC[C@@H](O)C2)c(C#N)c1 | x | x | x | x | 11.6 | x | x | x
COc1cc2c3cc1Oc1c(OC)c(OC)cc4c1[C@H](Cc1ccc(cc1)Oc1cc(ccc1O)C[C@H]3N(C)CC2)N(C)CC4 | -9.1 | 17.6 | 19.8 | 8.5 | 26.6 | x | x | x
CCOc1cccc(=NC2CCCCC2)c2c(C)n(C)c(C)c12 | 15.3 | 85.7* | 26.3 | 2.7 | 20.7 | 88.5* | 44.4* | 4.3
COc1cc2c3c(c1OC)Oc1ccc(cc1)C[C@H]1c4c(cc(OC)c(OC)c4Oc4ccc(cc4)C[C@@H]3N(C)CC2)CCN1C | -12.3 | 64.7* | 2.1 | 0.5 | 14.9 | 20.4 | -4.6 | -0.6
O=S(=O)(c1ccc2ccccc2c1)N1Cc2cc(Br)ccc2-n2nncc2C1 | x | x | x | x | -9.4 | x | x | x
CN1CCN(Cc2nc3ccccc3n2C)CC1 | -16.4 | 3.9 | -10.3 | -12.2 | -24.2 | x | x | x
CC(=O)NCC1=C(c2ccc(S(C)(=O)=O)cc2)C[C@@H]2CC[C@H]1N2CCOc1ccccc1 | x | x | x | x | -13.5 | x | x | x
Cn1c(NN=O)nc2ccccc21 | 2.4 | 82.8* | 4.4 | 14.3 | -5.8 | 37.0 | 23.0 | 12.5
CC[C@]12CCN(CC3(O)CC3)[C@H](Cc3ccc(O)cc31)C2(C)C | x | x | x | x | 2.8 | x | x | x
COC(=O)C1=C(c2ccc(OC(F)(F)F)cc2)C[C@@H]2CC[C@H]1N2C(=O)N1CCc2cc(OC)c(OC)cc2C1 | x | x | x | x | -0.8 | x | x | x
CCOc1ccccc1N=C1SCCCN1C | -7.8 | -0.2 | 19.7 | 5.5 | 9.3 | x | x | x
CCN(CC)C(=O)c1ccc(NC(=O)c2cc(S(=O)(=O)N3CCCCCC3)ccc2OC)cc1 | -21.7 | 13.1 | -2.2 | -1.3 | 15.7 | x | x | x
O=[N+]([O-])NC1=NCN(Cc2ccco2)CN1Cc1ccco1 | -29.5 | 90.9* | 19.5 | 1.0 | 2.2 | 13.7 | 16.0 | -8.0
